ATXN2 expr inh = inhibitors of ATXN2 expression. AID 1745845. HEK-293 ATXN2-luciferase reporter, luminescence, 24 h. 0.72% of 360,000 active. Potency, µM (doses to about 57 µM), hits mostly inhibitors; note: nearly all actives have a fitted effect of over 55% in size
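ATXN2-luciferase reporter cells (luciferase flanked by upstream and downstream ATXN2 gene portions) were treated 24 h at 37 °C with compounds at up to 57 uM. SteadyGlo luminescence gave expression; GF-AFC fluorescence gave viability.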
TGFb inhibitor = inhibitors of TGF-b signaling. 1.2% of 410,000 active. Potency, µM (top dose mostly 46.1 µM), actives largely listed as inhibitors. HepG2 CAGA-GFP TGF-b/SMAD3 reporter, GFP fluorescence, 18 h; TGF-beta stimulated, 500 pg/mL final; note: nearly all actives have a fitted effect of over 65% in size
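Smad-responsive CAGA-GFP expression was quantified in HEPG2 cells exposed to compounds and 500 pg/mL final TGF-beta for 18 h at 37 degrees C; unstimulated wells defined full inhibition.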
TDP1 cell noCPT = qHTS for Inhibitors of human tyrosyl-DNA phosphodiesterase 1 (TDP1): qHTS in cells in absence of CPT; DT40 Tdp1-/- hTDP1 cells, no CPT, ATP luminescence, 48 h; Potency, µM (series often up to 46.2 µM), most hits filed as inhibitors; 15% of 420,000 active; note: nearly all actives have a fitted effect of over 55% in size
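Compound effects on proliferation are scored in DT40 Tdp1-/-;hTDP1 cells in the absence of CPT. ATP levels (CellTiter-Glo luminescence) are recorded after a ≥48 hr, 37 °C incubation.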
TDP1 cell CPT = DT40-hTDP1 cell growth loss with CPT; chicken DT40 Tdp1-/-;hTDP1 cells + 20 nM CPT, ATP luminescence, 48 h; Potency, µM (series often up to 46.2 µM), usual class: inhibitors; 12% of 420,000 active; note: nearly all actives have a fitted effect of over 55% in size
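Chicken DT40 Tdp1-/- cells complemented with human TDP1, 400 cells/well, exposed to compounds plus 20 nM camptothecin for at least 48 h at 37 C; viability read as ATP content by CellTiter-Glo luminescence.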
HepG2 tox = kills HepG2 cells in TGF-b inhibitor counter-screen. HepG2 CAGA-GFP viability, ATP luminescence, 18 h. AID 588856. Potency, µM (titrated, usually from 46.1 µM), actives largely listed as cytotoxic. 0.76% of 410,000 active
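HepG2 CAGA-GFP cells (1000/well, DMEM with 1% FBS) received compound, then TGF-beta at 500 pg/mL final, and were incubated 18 hours at 37 degrees C. Viability was read by CellTiter-Glo luminescence. Media-only wells were set as complete cell-killing and DMSO as no toxicity.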
ATXN viability = cell viability loss in ATXN counter-screen; 0.49% of 400,000 active; Potency, µM (top dose mostly 56.7 µM), usual class: cytotoxic; S2 cells (HEK-293 line with an ATXN2-luciferase reporter) viability, CellTiter-Fluor protease fluorescence, 24 h; note: nearly all actives have a fitted effect of over 40% in size
Each line names hits and unclear results; the compound was inactive in the other large screens. Rows were chosen to be rich in hits. Some 17% of all compounds tested hit in one or more screens of this group. Calls come from the whole dose curve; as a rule, active = well fitted curve in the direction sought with a large enough effect; inconclusive = small, poorly fitted or top-dose-only effect, or another doubt; inactive = no such curve, though single readings can be large; an effect the other way counts as inactive or inconclusive.

COc1ccccc1N1CCN(C(=O)c2ccc3c(c2)CCN3S(=O)(=O)c2ccccc2)CC1	ATXN2 expr inh inconclusive, TGFb inhibitor inconclusive, TDP1 cell noCPT 2.9µM, TDP1 cell CPT 8.2µM, ATXN viability inconclusive
COc1ccc(N2C(=S)NC3N2C(=S)NC3(C)c2ccccc2)cc1 (centres undefined)	TGFb inhibitor inconclusive, TDP1 cell noCPT inconclusive
Cc1nc2ccn(Cc3cccs3)c(=O)c2cc1C(=O)N1CCN(c2ccccc2)CC1	TDP1 cell noCPT inconclusive, TDP1 cell CPT inconclusive
COc1ccc(C(=O)NC(=S)NNC(=O)c2ccc(O)cc2)cc1[N+](=O)[O-]	none
CC(C)(C)C1=NN=C2c3ccccc3C(=O)C21 (centres undefined)	TDP1 cell noCPT inconclusive, ATXN viability inconclusive (no result: ATXN2 expr inh)
COc1cccc(NCc2nnc3n2CCCCC3)c1	none
CN(C)c1ccc(-c2ccnc3c2CC(C)(C(=O)NCc2ccc(F)c(F)c2)O3)cc1 (centres undefined)	ATXN2 expr inh inconclusive, TDP1 cell noCPT 9.2µM, TDP1 cell CPT 9.2µM, ATXN viability inconclusive
O=C(Nc1ccccc1)N(Cc1ccccc1)CC(O)C(F)(F)F (centres undefined)	none
CCn1cc([N+](=O)[O-])c(C(=O)N2CCCCCC2)n1	none
COc1cc(OC)c(NC(=O)C(CC(C)C)N2Cc3ccccc3C2=O)cc1Cl (centres undefined)	TGFb inhibitor inconclusive, TDP1 cell noCPT inconclusive, TDP1 cell CPT 15µM (no result: ATXN2 expr inh, ATXN viability)
Cc1ccn2c(NC(=O)c3ccccc3)c(-c3cccs3)nc2c1	ATXN viability inconclusive
O=C(Nc1ccccc1)N1CCN(c2cccc(C(F)(F)F)c2)CC1	TDP1 cell noCPT 12µM, TDP1 cell CPT 21µM
COCCNC(=O)C1CCCN(C(=O)c2ccc3ccccc3n2)CC1 (centres undefined)	none
NC(N)=NC(=O)c1nc(Cl)c(N2CCCCCC2)nc1N	TDP1 cell noCPT 7.1µM, TDP1 cell CPT 7.1µM
COc1ccc(C(O)(CCC(C)C)C(CN2CCOCC2)c2ccccc2)cc1 (centres undefined)	TGFb inhibitor inconclusive, TDP1 cell noCPT 21µM, TDP1 cell CPT 23µM
CCC1(C)Cc2c(sc3nc(SC)n(Cc4ccccc4)c(=O)c23)CO1 (centres undefined)	TDP1 cell noCPT 13µM, TDP1 cell CPT 13µM
COc1ccc(NC(=O)c2ccco2)cc1NC(=O)C(C)Oc1ccc(Cl)cc1Cl (centres undefined)	ATXN2 expr inh inconclusive, TGFb inhibitor inconclusive, TDP1 cell noCPT 6.5µM, TDP1 cell CPT 9.2µM
COc1cc(S(=O)(=O)NCC(c2ccco2)N2CCCCC2)ccc1NC(C)=O (centres undefined)	none
CCOC(=O)c1cnn2cc(-c3[nH]ncc3[N+](=O)[O-])cnc12	none
COc1ccc(C(C(=O)NCc2ccccc2)N(C(=O)Cn2nnc3ccccc32)c2cccc(OC)c2)cc1 (centres undefined)	TDP1 cell CPT inconclusive (no result: ATXN2 expr inh, ATXN viability)
CN(C)CCNS(=O)(=O)c1ccc(N2CCc3ccccc32)c([N+](=O)[O-])c1	ATXN2 expr inh inconclusive, TDP1 cell noCPT 26µM, TDP1 cell CPT 16µM, ATXN viability inconclusive
COc1cc(C(=O)NCC(c2ccco2)S(=O)(=O)c2cccs2)cc(OC)c1OC (centres undefined)	TDP1 cell noCPT inconclusive, TDP1 cell CPT inconclusive (no result: ATXN2 expr inh, ATXN viability)
COC(=O)c1ccc(CC(=O)c2ccc(O)cc2O)o1	TDP1 cell noCPT inconclusive, TDP1 cell CPT inconclusive
CN(C)c1ccc(-c2csc(C(C)(O)c3ccccc3)n2)cc1 (centres undefined)	TDP1 cell noCPT 16µM, TDP1 cell CPT 15µM
Cc1cc(C(=O)Nc2c(F)c(F)c(F)c(F)c2F)n(-c2ccccc2)n1	TDP1 cell CPT inconclusive
COc1ccccc1OCC(=O)NCC1CCCN(Cc2cnn(C(C)C)c2)C1 (centres undefined)	ATXN viability inconclusive
CCOC(=O)C(CC)Sc1ncnc2c1c(-c1ccccc1)cn2-c1ccc(OC)cc1 (centres undefined)	TDP1 cell noCPT 20.6µM, TDP1 cell CPT inconclusive
COc1cc(-c2nnc(SCC(=O)Nc3cccc(C#N)c3)o2)cc(OC)c1OC	none
S=c1[nH]nc(-c2cccc(Cl)c2)n1/N=C/c1ccc(-c2ccccc2Br)o1	TGFb inhibitor inconclusive, TDP1 cell noCPT inconclusive, TDP1 cell CPT inconclusive, ATXN viability inconclusive (no result: ATXN2 expr inh)
O=S(=O)(c1ccc(SCCOc2ccc(Br)cc2)nc1)N1CCCC1	TDP1 cell noCPT 16µM, TDP1 cell CPT inconclusive
COc1ccc(N2CCN(C(=O)CSc3ncnc4scc(-c5ccc(C)cc5)c34)CC2)cc1	TDP1 cell noCPT 16µM, TDP1 cell CPT inconclusive
COc1ccc(C2C(=O)N(C3CCC(C)CC3)CC(=O)N2CCC2=CCCCC2)cc1OC (centres undefined)	TDP1 cell noCPT 23.1µM, TDP1 cell CPT 23.1µM (no result: ATXN2 expr inh, ATXN viability)
C=CCn1c(SCC(=O)N2CCc3ccccc3C2)nc2ccccc2c1=O	TDP1 cell noCPT 18µM, TDP1 cell CPT inconclusive
c1cc2c3c(cccc3c1)NC1(CCC3(CC1)Nc1cccc4cccc(c14)N3)N2	TGFb inhibitor inconclusive, TDP1 cell noCPT 13µM, TDP1 cell CPT 9.2µM (no result: ATXN2 expr inh, ATXN viability)
COc1ccc(S(=O)(=O)N2CCN=C2SCc2cccc(C)c2)cc1	TGFb inhibitor inconclusive, TDP1 cell noCPT inconclusive
CCCC(=O)N1CCN(c2ccc(NC(=O)c3ccc(OCC)c([N+](=O)[O-])c3)cc2)CC1	none
NC1=NC(c2ccc(Cl)cc2)C(C(=O)c2ccccc2)N1 (centres undefined)	TGFb inhibitor inconclusive, TDP1 cell noCPT 12µM, TDP1 cell CPT inconclusive, ATXN viability inconclusive (no result: ATXN2 expr inh)
O=c1[nH]c2ccccc2nc1-c1nnnn1C1CCCC1	none (no result: TGFb inhibitor, HepG2 tox)
Cc1ccc(S(=O)(=O)c2cnc(SC(C)C(=O)Nc3ccccc3)[nH]c2=O)cc1 (centres undefined)	none (no result: TDP1 cell noCPT, TDP1 cell CPT)
Cc1ccc(NC(=O)CN(C)CCOc2ccccc2)c([N+](=O)[O-])c1	TDP1 cell CPT inconclusive
O=c1c2ccccc2n2c(-c3ccccc3F)nnc2n1CCc1ccccc1	TDP1 cell noCPT 18.4µM, TDP1 cell CPT inconclusive
CCC(=O)N1CCc2cc(S(=O)(=O)NC(CC(C)C)C(=O)Nc3cccc(C)c3C)ccc21 (centres undefined)	none
CCC/C=C(\CCC)C(NS(=O)(=O)c1cccc2cccnc12)c1ccc(C(=O)OC)cc1 (centres undefined)	ATXN2 expr inh inconclusive, TGFb inhibitor inconclusive, TDP1 cell noCPT 23.1µM, TDP1 cell CPT inconclusive
CN(C)c1ccc(CNC(=O)CC[C@H]2O[C@@H](n3cnc4c(NC(=O)c5ccccc5)ncnc43)[C@H](O)[C@@H]2O)cc1	none
S=C1NC2(CCCCC2)NN1c1ccccc1	TDP1 cell noCPT inconclusive
Cc1ccc(S(=O)(=O)N(C)C)cc1-n1c(SCC(=O)Nc2ccc(F)cc2Cl)nc2ccccc2c1=O	TDP1 cell noCPT 16µM, TDP1 cell CPT 21µM

Screening results from PubChem BioAssay.
